Assay results as given in PubChem BioAssay (Tox21).
Records with an inconclusive call do not appear. Calls of active or inactive are those of the source. Unless noted, the call rests on the fitted dose curve; in most records, active means well fitted curve in the direction sought with a large enough effect in the repeat runs; inconclusive means weak or mixed curves; inactive means no such curve, though single readings can be large; an effect the other way counts as inactive or inconclusive.

Experiments:
[1] = qHTS assay for small molecule agonists of the p53 signaling pathway - cell viability (AID 651633; calls by dose curve;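 further: p53RE-bla HCT reporter cells with a stable beta-lactamase p53 reporter; nearly all actives have a fitted effect of over 30% in size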)
How it was run: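 p53RE-bla cells were treated with compound for 16 hours at 37 C. Cytotoxicity was then measured as CellTiter-Glo luminescence after 30 min at room temperature.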

[2] = qHTS assay for small molecules that induce genotoxicity in human embryonic kidney cells expressing luciferase-tagged ATAD5 - cell viability (AID 651634; calls by dose curve; further: nearly all actives have a fitted effect of over 25% in size)
How it was run: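 15.5 hr compound or vehicle exposure of HEK293T cells expressing luciferase-tagged ATAD5 at 37C; live-cell protease activity is read by fluorescence after 30 min of CellTiter-Fluor.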

[3] = qHTS assay for small molecule disruptors of the mitochondrial membrane potential - cell viability (AID 720634; calls by dose curve;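 further: human HepG2 liver cancer cells; nearly all actives have a fitted effect of over 20% in size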)
How it was run: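 In this qHTS format, HepG2 cells plated overnight were pinned with compound, incubated 1 hr, and assayed for ATP luminescence with CellTiter-Glo after m-MPI dye addition.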

[4] = qHTS assay to test for compound auto fluorescence at 590 nm (red) in HepG2 cells (AID 720674)
How it was run: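 Seeding: 2,000 HepG2 cells/well, MEM/10% FBS, overnight 37 C. Dosing: compound vs DMSO. Incubation: 1 hr, 37 C, 5% CO2. Read: fluorescence 540 ex/590 em, Rose Bengal sodium as red reference.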

[5] = qHTS assay to test for compound auto fluorescence at 535 nm (green) in HepG2 cells (AID 720675)
[6] = qHTS assay to test for compound auto fluorescence at 460 nm (blue) in HEK293 cells (AID 720678)
How it was run: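 HEK293 cells (2,000/well, medium with 10% dialyzed FBS) attached 4-5 hr, then exposed to compound overnight at 37C, 5% CO2. Blue fluorescence read at 405/460 nm, with triamterene as reference fluorophore.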

[7] = qHTS assay to test for compound auto fluorescence at 590 nm (red) in HEK293 cells (AID 720679)
How it was run: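 HEK293 cells (2,000/well, 10% dialyzed FBS) attached 4-5 hr, then dosed with compound or DMSO and incubated overnight at 37C, 5% CO2. Red fluorescence read at 540/590 nm, Rose Bengal sodium as reference fluorophore.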

[8] = qHTS assay to test for compound auto fluorescence at 535 nm (green) in HEK293 cells (AID 720680)
[9] = qHTS assay to test for compound auto fluorescence at 460 nm (blue) in HEK293 cell free culture (AID 720681)
How it was run: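 Compounds were added to cell-free DMEM with 10% FBS and fluorescence read directly. The blue channel used 405 nm excitation and 460 nm emission, with triamterene as the reference fluorophore.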

[10] = qHTS assay to test for compound auto fluorescence at 535 nm (green) in HEK293 cell free culture (AID 720682)
How it was run: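 Steps: dispense DMEM/10% FBS into empty wells; pin in compound or DMSO; measure fluorescence at 485/535 nm. Values are fluorescein equivalents.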

[11] = qHTS assay to test for compound auto fluorescence at 590 nm (red) in HEK293 cell free culture (AID 720683)
How it was run: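 Cell-free wells of DMEM with 10% FBS received compound, and intrinsic fluorescence was read at excitation/emission 540/590 nm. Values expressed as equivalence to Rose Bengal sodium.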

[12] = qHTS assay to test for compound auto fluorescence at 590 nm (red) in HepG2 cell free culture (AID 720684)
How it was run: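 Rose Bengal sodium served as the reference for red signal. Test compounds were dispensed into serum-containing MEM (10% FBS) without cells, and plates were read at 540/590 nm.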

[13] = qHTS assay to test for compound auto fluorescence at 460 nm (blue) in HepG2 cell free culture (AID 720685)
How it was run: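 Cell-free plates of MEM plus 10% FBS received 23 nL compound or DMSO vehicle; blue-channel (405/460 nm) intensity scored against triamterene as reference fluorophore.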

[14] = qHTS assay to test for compound auto fluorescence at 535 nm (green) in HepG2 cell free culture (AID 720686)
[15] = qHTS assay to test for compound auto fluorescence at 460 nm (blue) in HepG2 cells (AID 720687)
How it was run: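 HepG2 cells in MEM with 10% FBS, attached overnight at 37 C, were exposed to compound or DMSO for 1 hr at 37 C, 5% CO2. Blue fluorescence was read at 405/460 nm, with triamterene as reference fluorophore.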

[16] = qHTS assay for small molecule disruptors of the mitochondrial membrane potential (AID 720635); further: potency means the concentration at half of the fitted maximal effect
How it was run: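 HepG2 cells exposed to compound 1 hr at 37C, then Mito-MPS dye 30 min. Ratio read of aggregate (540/590 nm) versus monomer (490/535 nm) fluorescence.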

[17] = biological target: Glucocorticoid receptor (Homo sapiens) (UniProt P04150); assay: qHTS assay to identify small molecule agonists of the glucocorticoid receptor (GR) signaling pathway (AID 720691; active means well fitted activation curve with a large enough effect in the signal ratio in the repeat runs, not every such curve was filed as active; the % refers to the signal ratio; further: potency means the concentration at half of the fitted maximal effect); details: GR-bla HeLa, beta-lactamase reporter ratio, 18 h; activation: at 62.4 µM (top of the series) unless noted
How it was run: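 Measures GR pathway activation through a GRE-beta-lactamase reporter stably integrated in HeLa cells, with 18 h compound treatment at 37 C and fluorescence detection using a FRET substrate.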

[18] = biological target: Glucocorticoid receptor (Homo sapiens) (UniProt P04150); assay: qHTS assay to identify small molecule antagonists of the glucocorticoid receptor (GR) signaling pathway (AID 720692; active means well fitted inhibition curve with a large enough effect in the signal ratio in the repeat runs, not every such curve was filed as active; the % refers to the signal ratio)
How it was run: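 Tox21 10K library screened in concentration-response for blockade of dexamethasone (5 nM final)-induced GRE-bla reporter activity in HeLa cells; 18 h treatment, fluorescence read.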

[19] = qHTS assay for small molecules that induce genotoxicity in human embryonic kidney cells expressing luciferase-tagged ATAD5 (AID 651632); further: nearly all actives have a fitted effect of over 15% in size
How it was run: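 Concentration-response screen for ATAD5 upregulation in HEK293T luciferase reporter cells; 16 hr treatment at 37C, then luminescence after 30 min with Amplite at room temperature.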
On the % scale 0 is the no-effect control and ±100 the full control effect.

Sequence of Glucocorticoid receptor (Homo sapiens) (P04150 whole entry, looked up): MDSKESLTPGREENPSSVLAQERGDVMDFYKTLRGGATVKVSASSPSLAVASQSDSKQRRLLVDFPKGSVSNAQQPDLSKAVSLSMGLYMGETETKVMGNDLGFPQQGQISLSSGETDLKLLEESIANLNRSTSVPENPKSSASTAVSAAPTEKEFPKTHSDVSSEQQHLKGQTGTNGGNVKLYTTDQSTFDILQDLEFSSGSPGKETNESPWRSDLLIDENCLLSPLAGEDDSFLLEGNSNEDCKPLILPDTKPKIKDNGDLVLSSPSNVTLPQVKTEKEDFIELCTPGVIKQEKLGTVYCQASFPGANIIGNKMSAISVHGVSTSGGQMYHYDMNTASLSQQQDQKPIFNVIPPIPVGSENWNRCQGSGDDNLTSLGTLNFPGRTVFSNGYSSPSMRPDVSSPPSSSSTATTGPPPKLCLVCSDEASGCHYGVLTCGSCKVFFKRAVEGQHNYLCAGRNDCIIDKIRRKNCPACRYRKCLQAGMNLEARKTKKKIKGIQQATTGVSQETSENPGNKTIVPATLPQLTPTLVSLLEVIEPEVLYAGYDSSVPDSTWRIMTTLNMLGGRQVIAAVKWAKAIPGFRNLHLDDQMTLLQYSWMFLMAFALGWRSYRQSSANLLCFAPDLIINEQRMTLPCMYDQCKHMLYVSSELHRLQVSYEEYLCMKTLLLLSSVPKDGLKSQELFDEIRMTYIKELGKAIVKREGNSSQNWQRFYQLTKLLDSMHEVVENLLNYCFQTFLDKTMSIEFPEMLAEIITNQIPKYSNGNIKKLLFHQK

CCCNCC(O)COc1ccccc1C(=O)CCc1ccccc1 (configuration not stated)
inactive: Potency [1] | Potency [2] | Potency [3] | Potency [4] | Potency [5] | outcome [6] | Potency [7] | outcome [8] | outcome [9] | outcome [10] | Potency [11] | Potency [12] | outcome [13] | Potency [14] | outcome [15]

CCC(=O)O[C@]1(C(=O)CCl)[C@@H](C)C[C@H]2[C@@H]3CCC4=CC(=O)C=C[C@]4(C)[C@@]3(F)[C@@H](O)C[C@@]21C
inactive: Potency [1] | Potency [2] | Potency [3] | Potency [4] | Potency [5] | Potency [7] | outcome [8] | outcome [9] | Potency [11] | Potency [12] | outcome [13] | Potency [14] | outcome [15]
active: Potency [16] 23.7 µM | Potency [17] 0.0006 µM

CCO[C@H](Cc1ccc(OCCc2ccc(OS(C)(=O)=O)cc2)cc1)C(=O)O
inactive: Potency [2] | Potency [3] | Potency [16] | Potency [5] | outcome [6] | Potency [7] | outcome [8] | outcome [9] | outcome [10] | Potency [11] | Potency [12] | outcome [13] | Potency [14] | outcome [15] | Potency [17] | Potency [18]

O=C(Nc1ccccc1)c1ccccc1O
inactive: Potency [19] | Potency [2] | Potency [4] | Potency [5] | Potency [7] | outcome [9] | outcome [10] | Potency [11] | Potency [12] | outcome [13] | Potency [14] | outcome [15]
active: Potency [16] 2.43 µM

CCC(C)c1cc(C(C)(C)C)c(O)c(C(C)(C)C)c1 (configuration not stated)
inactive: Potency [19] | Potency [2] | Potency [3] | Potency [4] | outcome [6] | Potency [7] | outcome [8] | outcome [9] | outcome [10] | Potency [11] | Potency [12] | outcome [13] | Potency [14] | outcome [15] | Potency [17] | Potency [18]
active: Potency [16] 21.3 µM

OCCN1CCN(CCCN2c3ccccc3C=Cc3ccccc32)CC1
inactive: Potency [19] | Potency [1] | Potency [4] | Potency [5] | outcome [6] | Potency [7] | outcome [9] | outcome [10] | Potency [11] | Potency [12] | outcome [13] | outcome [15] | Potency [17]

c1cc(CCCc2ccncc2)ccn1
inactive: Potency [1] | Potency [2] | Potency [3] | Potency [4] | Potency [5] | Potency [7] | outcome [8] | outcome [9] | outcome [10] | Potency [11] | Potency [12] | outcome [13] | Potency [14] | outcome [15] | Potency [17] | Potency [18]

CCCCNc1ccc(C(=O)OCCOCCOCCOCCOCCOCCOCCOCCOCCOC)cc1
active: Potency [16] 3.2 µM
inactive: Potency [2] | Potency [3] | fluorescence, relative to Rose Bengal [4] -0.666% [at 18.6 µM] | fluorescence, % of fluorescein control [5] -0.0335% [at 18.6 µM] | fluorescence, % of triamterene [6] -0.29% [at 18.6 µM] | fluorescence, % of fluorescent control [7] 0.183% [at 18.6 µM] | fluorescence, % of fluorescent control [9] -0.35% [at 18.6 µM] | activity change [10] -0.0595% [at 18.6 µM] | fluorescence, % of fluorescent control [11] -0.482% [at 18.6 µM] | fluorescence, % of Rose Bengal [12] -0.448% [at 18.6 µM] | fluorescence, % of fluorescent control [13] -0.106% [at 18.6 µM] | fluorescence, % of fluorescein control [14] -0.018% [at 18.6 µM] | fluorescence, % of fluorescent control [15] -0.0219% [at 18.6 µM] | Potency [17] | Potency [18]

CCC(Cl)CCC(Cl)C(Cl)CC(Cl)C(Cl)C(Cl)CCl (configuration not stated)
inactive: Potency [1] | Potency [2] | Potency [3] | Potency [4] | Potency [5] | outcome [6] | Potency [7] | outcome [8] | outcome [9] | outcome [10] | Potency [11] | Potency [12] | outcome [13] | outcome [15] | Potency [17] | Potency [18]

CC1CCC(=O)C1=O (configuration not stated)
inactive: Potency [19] | Potency [2] | Potency [3] | Potency [4] | Potency [5] | outcome [6] | Potency [7] | outcome [8] | outcome [9] | outcome [10] | Potency [11] | Potency [12] | outcome [13] | Potency [14] | outcome [15] | Potency [17]

CN(C)CCN(Cc1ccc(Cl)cc1)c1ccccn1
inactive: Potency [1] | Potency [2] | fluorescence, % of fluorescein control [5] 0.0171% [at 18.6 µM] | fluorescence, % of triamterene [6] 0.037% [at 18.6 µM] | fluorescence, % of fluorescent control [7] -0.0077% [at 18.6 µM] | fluorescence, % of fluorescein [8] 0.0009% [at 18.6 µM] | fluorescence, % of fluorescent control [9] -0.0429% [at 18.6 µM] | activity change [10] 2e-05% [at 18.6 µM] | fluorescence, % of fluorescent control [11] -0.237% [at 18.6 µM] | fluorescence, % of Rose Bengal [12] 0.0021% [at 18.6 µM] | fluorescence, % of fluorescent control [15] -0.0264% [at 18.6 µM] | Potency [17] | Potency [18]

Nc1ncn([C@H]2C[C@H](O)[C@@H](CO)O2)c(=O)n1
inactive: Potency [1] | Potency [2] | Potency [3] | Potency [4] | Potency [5] | outcome [6] | Potency [7] | outcome [8] | outcome [9] | outcome [10] | Potency [11] | Potency [12] | outcome [13] | Potency [14] | outcome [15] | Potency [17]

Cc1cccc(Nc2ccccc2)c1
inactive: Potency [1] | Potency [2] | Potency [5] | outcome [6] | Potency [7] | outcome [8] | outcome [9] | outcome [10] | Potency [11] | Potency [12] | outcome [13] | outcome [15]

CC(C)(C)OCC1CO1 (configuration not stated)
inactive: Potency [1] | Potency [2] | Potency [3] | Potency [16] | Potency [4] | Potency [5] | Potency [7] | outcome [9] | Potency [11] | Potency [12] | outcome [13] | Potency [14] | outcome [15]

CCCCCCCCCCCCCCOS(=O)(=O)O
inactive: Potency [19] | Potency [2] | Potency [3] | Potency [5] | outcome [6] | Potency [7] | outcome [8] | outcome [9] | outcome [10] | Potency [11] | Potency [12] | outcome [13] | Potency [14] | outcome [15] | Potency [18]
